Several values for one entry are separate records, joined by “and”; a condition that tells them apart may be missing. Equal values may be shown once. A number with no mark means an inactive call. Results filed as inconclusive are left out. Where a call stands in place of a potency, no number is given. Activity calls are given as the source filed them. Unless noted, calls follow the shape of the dose curve; as a rule, active = well fitted curve in the direction sought with a large enough effect; inconclusive = small, poorly fitted or top-dose-only effect, or another doubt; inactive = no such curve, though single readings can be large; an effect the other way counts as inactive or inconclusive.
Legend:
[1] = AP1 Signaling Pathway (AID 357; active = well fitted curve in either direction with a large enough effect, not every such curve was filed as active;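 also: ME-180 reporter cells stimulated with EGF at its EC50 level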); details: ME-180 AP-1-bla reporter, EGF-induced, beta-lactamase ratio, 5 h; at 7.69 µM (top of the series) unless noted
Outline: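 In this screen, ME-180 cells in Opti-MEM with 0.5% dialyzed FBS received EC50 EGF and compound titrations for 5 h. AP-1 reporter beta-lactamase was detected via CCF4 ratio, giving AC50 for positive and negative modulators.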

[2] = biological target: Cytochrome P450 1A2 (Homo sapiens) (UniProt P05177); test: p450-cyp1a2 (AID 410; calls by dose curve)
Outline: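 Luminescent readout of luciferin formed from Luciferin-ME by human CYP1A2; data normalized against complete inhibition by 57 uM furafylline. Enzyme 20nM, substrate 100uM at Km, 100mM KPO4 buffer, 60 min reaction at room temperature.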

[3] = NFAT Signaling Pathway (AID 444; active = well fitted curve in either direction with a large enough effect, not every such curve was filed as active;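 also: carbachol stimulus at about its EC50 of 1 µM final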); details: Jurkat NFAT-bla M1, carbachol, beta-lactamase ratio, 5 h; at 7.69 µM (top of the series) unless noted
Outline: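 Read-out: CCF4 FRET ratio (460 nm/530 nm) after 1 h RT dye loading, used for %activity and AC50 from titration series. Cells: Jurkat NFAT-β-lactamase/M1 line, treated with compound plus 1 uM carbachol for 5 h, 37 °C.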

[4] = Stat Signaling Pathway (AID 446; active = well fitted curve in either direction with a large enough effect, not every such curve was filed as active;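 also: ME-180 cervical cancer cells given 40 pM IL-6 alongside compound; SIE-controlled beta-lactamase reporter measured as 460/530 nm FRET emission ratio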); details: ME-180 SIE beta-lactamase reporter, IL-6 stimulated, 5 h; at 7.69 µM (top of the series) unless noted
Outline: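 ME-180 cells carrying a SIE-driven beta-lactamase reporter are stimulated with 40 pM IL-6 for 5 h at 37C in the presence of compound. The 460/530 nm FRET substrate ratio is read after 2.5 h at RT. Data are normalised to 300 pM IL-6 and to 125 nM JAK inhibitor controls.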

[5] = biological target: Glucocorticoid receptor (Homo sapiens) (UniProt P04150); test: GR-GFP Redistribution (AID 450;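 active = compounds whose dose series gives a full or clear partial fitted curve of increased nuclear translocation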; also: potency is read from the fitted curve at half-maximal effect); details: U2OS GR-GFP nuclear translocation, laser cytometry, 2 h
[6] = biological target: Glucocorticoid receptor (Homo sapiens) (UniProt P04150); test: GR-EFC Redistribution (AID 451; calls by dose curve; also: potency is read from the fitted curve at half-maximal effect); details: CHO-K1 GR-EFC translocation, beta-gal luminescence, 2 h
Outline: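 Translocation of GR-ED fusion to nuclear EA restores b-gal, read by luminescence after 1 h room-temperature detection. Engineered CHO-K1 biosensor cells, 1,000/well, exposed 2 h at 37 C to titrations up to 46 uM final.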

[7] = biological target: 3',5'-cyclic-AMP phosphodiesterase 4B (Homo sapiens) (UniProt Q07343); test: qHTS Assay for Inhibitors of PDE-IV (AID 607; active = well fitted activation curve with a large enough effect in the main read-out, with a control signal flat, not every such curve was filed as active)
Outline: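 HEK293 ACTOne cells with CNG channel (1000/well), endogenous PDE4; membrane potential dye, compounds up to 22.9 uM final. Fluorescence Ex 535/Em 590; RO 20-1724 (100 uM final) as reference.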

[8] = biological target: Guanine nucleotide-binding protein G(i) subunit alpha-1 (Homo sapiens) (UniProt P63096); test: qHTS Assay for Inhibitors of RGS12 GoLoco Motif Activity (Green Fluorophore) (AID 879);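 also: negative values mean loss of peptide binding seen as reduced polarization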
Outline: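 Fluorescence polarization assay: 50 nM Gαi1 with 10 nM FITC-labeled RGS12 GoLoco peptide in 10 mM Tris pH 7.5, 150 mM NaCl, 0.1 mM GDP, 0.05% NP40, 10 min at room temperature with compound.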

[9] = biological target: Cytochrome P450 3A4 (Homo sapiens) (UniProt P08684); test: qHTS Assay for Activators of Cytochrome P450 3A4 (AID 885); also: nearly all actives have a fitted effect of over 65% in size
Outline: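 Human CYP3A4 (20 nM) with Luciferin-PPXE at 25 uM (its KM) in 200 mM KPO4; 10 min compound preincubation, then NADPH regeneration and 60 min reaction at RT. Luciferin read by luminescence; normalized to 57 uM ketoconazole full inhibition.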

[10] = biological target: Cytochrome P450 2C19 (Homo sapiens) (UniProt P33261); test: qHTS Assay for Inhibitors and Substrates of Cytochrome P450 2C19 (AID 899); also: nearly all actives have a fitted effect of over 60% in size
Outline: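 Reactions contain 5nM enzyme, 10uM Luciferin-H EGE (KM) and 50mM KPO4; compound preincubates 10 min at 37C, NADPH regeneration starts turnover for 60 min. Luminescence after detection reagent gives activity.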

[11] = biological target: Muscarinic acetylcholine receptor M1 (Rattus norvegicus) (UniProt P08482); test: qHTS Assay for Antagonists of Acetylcholine Muscarinic M1 Receptor: Kinetic Measurement of Intracellular Calcium Response (AID 943);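 also: Fluo-4 calcium signal as peak divided by basal fluorescence over 4 min; nearly all actives have a fitted effect of over 75% in size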
Outline: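 Rat M1-CHO cells, 2000/well, overnight → Fluo-4 no-wash dye with probenecid, 1 h 37C → compound 10 min, room temp → basal read 6 s → carbachol EC80 (100 nM) → 4 min kinetic read; peak/basal.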

[12] = biological target: Muscarinic acetylcholine receptor M1 (Rattus norvegicus) (UniProt P08482); test: qHTS Assay for Antagonists of Acetylcholine Muscarinic M1 Receptor: Measurement of IP-One Response (AID 944); also: nearly all actives have a fitted effect of over 75% in size
Outline: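 M1-CHO (rat), 2000 cells/well, overnight recovery; cpd 10 min; carbachol EC80 (200 nM), 30 min, HEPES buffer + 50 mM LiCl pH 7.4; IP-One HTRF, Ex 337, Em 620/665 nm.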

[13] = biological target: Pyruvate kinase (Leishmania mexicana) (UniProt Q27686); test: qHTS Validation Assay for Inhibitors of Leishmania Mexicana Pyruvate Kinase (AID 945)
Outline: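 The enzyme is a highly purified E451W mutant of LmPYK used at 0.2 nM. It converts 0.5 mM PEP and 0.1 mM ADP over 1 h at room temperature; product ATP is quantified by luciferase luminescence relative to DMSO controls.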

[14] = biological target: Pyruvate kinase PKM (Homo sapiens) (UniProt P14618); test: qHTS Assay for Activators of Human Muscle Pyruvate Kinase (AID 954; active = well fitted curve in the direction sought with a large enough effect, not every such curve was filed as active)
Outline: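 Purified human PKM2 (0.1 nM) with 0.5 mM PEP (Km) and 0.1 mM ADP in 50 mM imidazole pH 7.2, KCl, MgCl2, 1 h at room temperature; ATP formed read by coupled luciferase luminescence. Normalized to no-enzyme/110 uM thiadiazolimine inhibition; 0.3 nM enzyme column for activation.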

[15] = biological target: Alpha-galactosidase A (Homo sapiens) (UniProt P06280); test: Counterscreen for Glucocerebrosidase Inhibitors: qHTS Assay for Human alpha-Galactosidase at pH 4.5 (AID 992)
Outline: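 Human enzyme (2 nM) with 80 uM 4-methylumbelliferyl alpha-D-galactopyranoside in 50 mM citric acid, 0.005% Tween-20, pH 4.5, 20 min at room temperature. Compounds 0.7 nM–77 uM; fluorescence Ex 365/Em 440 after pH 10 stop; AC50 from Hill fits.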

[16] = biological target: alpha-glucosidase (Oryza sativa, rice) (UniProt Q653V4); test: Counterscreen for Glucocerebrosidase Inhibitors: qHTS Assay for Rice alpha-Glucosidase at pH 5.0 (AID 997)
Outline: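 Rice alpha-glucosidase (4 nM final) with 400 uM 4-methylumbelliferyl-alpha-D-glucopyranoside in citrate buffer pH 5.0, 20 min at room temperature, stopped at pH 10; fluorescence 365/440 nm, compounds 0.7 nM–77 uM, AC50 from Hill fits.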

[17] = qHTS Assay for Identification of Small Molecule Agonists for Thrombopoietin (TPO) Signaling Pathway (AID 917)
Outline: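 IL-3-dependent murine pro-B Ba/F3 cells, stably transfected with human TPO receptor and GpIIb-promoter luciferase, are incubated 24 hrs at 37 C with test compound and 26 pM TPO; luciferase signal is read after 10 min at room temperature.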

[18] = biological target: Cytochrome P450 2C9 (Homo sapiens) (UniProt P11712); test: qHTS Assay for Inhibitors and Substrates of Cytochrome P450 2C9 (AID 883); also: nearly all actives have a fitted effect of over 60% in size
Outline: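 Turnover of Luciferin-H (100uM, KM) by 10nM human CYP2C9 was measured over 60 min at 37C with NADPH regeneration; inhibitors and some substrates reduce luminescence. Data normalized to sulphaphenazole 57uM.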

[19] = biological target: Cytochrome P450 2D6 (Homo sapiens) (UniProt P10635); test: qHTS Assay for Inhibitors and Substrates of Cytochrome P450 2D6 (AID 891);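 also: luciferin methyl ether substrate demethylated by CYP2D6 with NADPH regeneration; nearly all actives have a fitted effect of over 60% in size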
Outline: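 Human CYP2D6 (5 nM) with 30 uM Luciferin-ME EGE (at Km) in 100 mM KPO4, compound preincubated 10 min, then NADPH regeneration system for 60 min at room temperature. Luciferin read by luminescence; normalized to 1.43 uM quinidine.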

Chain of Cytochrome P450 1A2 (Homo sapiens) (P05177 whole entry, looked up): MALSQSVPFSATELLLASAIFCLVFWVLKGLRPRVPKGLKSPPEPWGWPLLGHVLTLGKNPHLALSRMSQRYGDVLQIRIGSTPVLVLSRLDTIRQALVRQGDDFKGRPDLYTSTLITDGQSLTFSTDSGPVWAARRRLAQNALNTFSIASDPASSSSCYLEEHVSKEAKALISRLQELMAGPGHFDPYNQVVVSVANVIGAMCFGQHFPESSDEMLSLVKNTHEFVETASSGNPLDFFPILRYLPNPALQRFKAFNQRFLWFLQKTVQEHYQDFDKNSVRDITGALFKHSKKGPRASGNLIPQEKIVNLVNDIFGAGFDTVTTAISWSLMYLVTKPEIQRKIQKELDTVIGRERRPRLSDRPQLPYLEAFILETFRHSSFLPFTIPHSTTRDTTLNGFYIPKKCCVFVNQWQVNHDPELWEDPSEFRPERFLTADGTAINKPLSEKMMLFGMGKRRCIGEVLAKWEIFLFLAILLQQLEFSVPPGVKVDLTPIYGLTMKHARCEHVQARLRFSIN
Chain of Muscarinic acetylcholine receptor M1 (Rattus norvegicus) (P08482 whole entry, looked up): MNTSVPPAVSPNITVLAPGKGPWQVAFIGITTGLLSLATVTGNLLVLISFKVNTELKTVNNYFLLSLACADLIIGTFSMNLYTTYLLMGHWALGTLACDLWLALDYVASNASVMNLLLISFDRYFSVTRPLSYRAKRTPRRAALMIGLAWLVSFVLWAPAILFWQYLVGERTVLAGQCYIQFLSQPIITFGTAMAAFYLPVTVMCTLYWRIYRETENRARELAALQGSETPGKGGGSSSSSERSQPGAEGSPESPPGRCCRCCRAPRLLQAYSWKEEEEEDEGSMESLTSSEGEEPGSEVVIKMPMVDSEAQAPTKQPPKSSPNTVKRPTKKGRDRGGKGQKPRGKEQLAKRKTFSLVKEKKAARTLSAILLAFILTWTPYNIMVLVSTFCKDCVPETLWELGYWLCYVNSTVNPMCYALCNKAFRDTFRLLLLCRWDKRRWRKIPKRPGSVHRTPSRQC
Chain of Pyruvate kinase PKM (Homo sapiens) (P14618 whole entry, looked up): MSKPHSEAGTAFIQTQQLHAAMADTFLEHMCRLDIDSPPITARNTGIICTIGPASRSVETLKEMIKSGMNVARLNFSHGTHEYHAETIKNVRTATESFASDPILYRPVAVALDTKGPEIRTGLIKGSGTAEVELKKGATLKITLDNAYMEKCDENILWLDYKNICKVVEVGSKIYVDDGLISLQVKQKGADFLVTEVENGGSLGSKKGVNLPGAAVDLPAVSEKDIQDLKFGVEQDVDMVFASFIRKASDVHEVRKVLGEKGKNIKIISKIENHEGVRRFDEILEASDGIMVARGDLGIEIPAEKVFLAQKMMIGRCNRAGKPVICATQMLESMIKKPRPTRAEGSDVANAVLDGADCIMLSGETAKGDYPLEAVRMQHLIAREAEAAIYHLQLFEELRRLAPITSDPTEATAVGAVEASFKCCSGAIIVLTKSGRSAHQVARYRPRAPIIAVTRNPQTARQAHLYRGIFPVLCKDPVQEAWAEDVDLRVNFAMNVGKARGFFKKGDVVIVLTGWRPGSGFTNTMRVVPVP
Chain of Guanine nucleotide-binding protein G(i) subunit alpha-1 (Homo sapiens) (P63096 whole entry, looked up): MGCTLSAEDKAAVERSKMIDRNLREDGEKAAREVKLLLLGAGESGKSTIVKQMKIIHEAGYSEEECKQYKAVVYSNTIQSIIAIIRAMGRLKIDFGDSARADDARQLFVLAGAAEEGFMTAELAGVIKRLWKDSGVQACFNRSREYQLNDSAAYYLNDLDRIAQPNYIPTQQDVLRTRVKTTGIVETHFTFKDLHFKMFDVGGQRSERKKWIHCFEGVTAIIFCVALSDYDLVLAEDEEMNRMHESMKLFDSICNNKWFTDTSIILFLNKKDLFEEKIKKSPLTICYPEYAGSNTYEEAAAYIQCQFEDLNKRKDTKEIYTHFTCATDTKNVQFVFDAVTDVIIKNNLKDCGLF
Chain of 3',5'-cyclic-AMP phosphodiesterase 4B (Homo sapiens) (Q07343 whole entry, looked up): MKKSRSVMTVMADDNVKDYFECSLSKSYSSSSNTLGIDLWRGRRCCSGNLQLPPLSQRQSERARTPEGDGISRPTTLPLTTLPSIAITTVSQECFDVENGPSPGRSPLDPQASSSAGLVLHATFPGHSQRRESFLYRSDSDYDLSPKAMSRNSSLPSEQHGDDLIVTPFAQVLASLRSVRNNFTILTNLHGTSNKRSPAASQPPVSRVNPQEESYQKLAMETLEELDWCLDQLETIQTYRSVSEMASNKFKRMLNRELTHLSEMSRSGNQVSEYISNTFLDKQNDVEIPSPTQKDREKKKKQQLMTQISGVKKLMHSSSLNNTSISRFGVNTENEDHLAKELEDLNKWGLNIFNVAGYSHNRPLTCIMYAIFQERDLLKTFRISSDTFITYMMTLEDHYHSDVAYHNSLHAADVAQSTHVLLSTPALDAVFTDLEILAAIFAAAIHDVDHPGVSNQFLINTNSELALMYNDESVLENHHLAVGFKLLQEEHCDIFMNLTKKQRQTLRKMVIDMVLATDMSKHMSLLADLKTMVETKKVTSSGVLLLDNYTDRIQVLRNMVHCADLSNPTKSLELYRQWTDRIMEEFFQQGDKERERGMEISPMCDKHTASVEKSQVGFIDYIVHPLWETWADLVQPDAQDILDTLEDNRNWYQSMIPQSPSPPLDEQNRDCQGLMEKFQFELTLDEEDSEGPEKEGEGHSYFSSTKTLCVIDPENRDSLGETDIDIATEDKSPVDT
Chain of Alpha-galactosidase A (Homo sapiens) (P06280 whole entry, looked up): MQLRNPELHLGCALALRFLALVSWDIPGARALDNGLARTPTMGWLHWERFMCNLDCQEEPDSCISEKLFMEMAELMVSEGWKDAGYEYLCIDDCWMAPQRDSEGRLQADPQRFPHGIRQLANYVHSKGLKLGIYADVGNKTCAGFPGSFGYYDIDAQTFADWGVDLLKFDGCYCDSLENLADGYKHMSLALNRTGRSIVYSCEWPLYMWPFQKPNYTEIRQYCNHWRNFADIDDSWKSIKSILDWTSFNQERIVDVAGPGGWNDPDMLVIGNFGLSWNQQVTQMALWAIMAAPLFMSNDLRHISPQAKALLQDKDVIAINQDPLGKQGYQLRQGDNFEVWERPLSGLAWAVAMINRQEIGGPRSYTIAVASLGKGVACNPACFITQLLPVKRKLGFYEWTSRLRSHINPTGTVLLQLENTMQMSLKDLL
Chain of Pyruvate kinase (Leishmania mexicana) (Q27686 2-499 E452W): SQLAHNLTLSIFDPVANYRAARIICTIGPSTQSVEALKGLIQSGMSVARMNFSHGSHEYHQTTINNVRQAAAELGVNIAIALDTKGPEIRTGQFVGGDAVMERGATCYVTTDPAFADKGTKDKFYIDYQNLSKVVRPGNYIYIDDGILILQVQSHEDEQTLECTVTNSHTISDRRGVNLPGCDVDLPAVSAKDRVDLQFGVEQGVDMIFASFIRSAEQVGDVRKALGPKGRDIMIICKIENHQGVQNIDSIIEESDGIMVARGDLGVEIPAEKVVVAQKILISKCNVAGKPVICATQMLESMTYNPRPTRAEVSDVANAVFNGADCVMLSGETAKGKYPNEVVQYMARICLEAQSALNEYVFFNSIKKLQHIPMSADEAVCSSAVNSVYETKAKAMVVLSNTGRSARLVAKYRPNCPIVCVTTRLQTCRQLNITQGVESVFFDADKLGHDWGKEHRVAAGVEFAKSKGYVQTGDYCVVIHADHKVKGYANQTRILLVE
Chain of Glucocorticoid receptor (Homo sapiens) (P04150 whole entry, looked up, the tested form may be a part): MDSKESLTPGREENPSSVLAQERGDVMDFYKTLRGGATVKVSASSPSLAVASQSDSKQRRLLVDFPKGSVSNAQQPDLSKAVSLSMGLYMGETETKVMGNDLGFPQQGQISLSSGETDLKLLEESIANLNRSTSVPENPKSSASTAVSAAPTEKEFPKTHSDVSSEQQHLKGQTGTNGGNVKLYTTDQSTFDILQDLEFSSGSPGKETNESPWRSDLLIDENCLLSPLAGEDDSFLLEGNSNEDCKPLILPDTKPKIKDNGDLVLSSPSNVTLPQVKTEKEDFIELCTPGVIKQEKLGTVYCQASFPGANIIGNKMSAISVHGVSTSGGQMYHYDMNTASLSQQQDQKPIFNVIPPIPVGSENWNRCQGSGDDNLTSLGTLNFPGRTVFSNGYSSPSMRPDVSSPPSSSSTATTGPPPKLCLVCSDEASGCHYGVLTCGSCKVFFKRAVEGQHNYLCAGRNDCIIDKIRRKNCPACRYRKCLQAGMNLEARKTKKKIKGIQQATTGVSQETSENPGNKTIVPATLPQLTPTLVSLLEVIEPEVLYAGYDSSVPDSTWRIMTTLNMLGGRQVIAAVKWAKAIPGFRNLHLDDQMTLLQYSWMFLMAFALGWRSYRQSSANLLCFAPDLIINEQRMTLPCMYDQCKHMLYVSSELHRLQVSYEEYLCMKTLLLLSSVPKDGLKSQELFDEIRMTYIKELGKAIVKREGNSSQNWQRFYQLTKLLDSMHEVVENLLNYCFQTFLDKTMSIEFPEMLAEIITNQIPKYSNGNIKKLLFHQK
Chain of Cytochrome P450 2D6 (Homo sapiens) (P10635 whole entry, looked up): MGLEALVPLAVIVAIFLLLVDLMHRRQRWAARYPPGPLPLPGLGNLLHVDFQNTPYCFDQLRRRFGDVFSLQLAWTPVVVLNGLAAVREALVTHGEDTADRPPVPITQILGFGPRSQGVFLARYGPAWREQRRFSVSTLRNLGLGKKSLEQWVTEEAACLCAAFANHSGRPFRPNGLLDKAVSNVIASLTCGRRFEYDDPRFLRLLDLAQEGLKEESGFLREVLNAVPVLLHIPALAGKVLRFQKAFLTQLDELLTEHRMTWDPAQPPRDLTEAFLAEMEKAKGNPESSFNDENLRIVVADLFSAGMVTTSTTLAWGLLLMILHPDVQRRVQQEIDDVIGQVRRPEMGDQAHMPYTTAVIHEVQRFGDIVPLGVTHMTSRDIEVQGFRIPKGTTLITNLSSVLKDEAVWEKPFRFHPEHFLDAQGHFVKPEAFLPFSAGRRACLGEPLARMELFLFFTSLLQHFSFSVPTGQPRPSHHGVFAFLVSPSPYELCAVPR

Structure (SMILES)	activity change, negative = inhibition [1]	Potency [2]	activity change, negative = inhibition [3]	activity, negative = inhibition [4]	Potency [5]	Potency [6]	Potency [7]	outcome [8]	Potency [9]	Potency [10]	Potency [11]	Potency [12]	outcome [13]	outcome [14]	outcome [15]	Potency [16]	outcome [17]	Potency [18]	Potency [19]
CCCCC[C@H](CC(=O)NO)C(=O)N[C@@H](C(=O)N1CCC[C@H]1CO)C(C)C	26.8% [at 38 µM]	inactive	6.72% [at 38 µM]	7.77% [at 38 µM]	> 46 µM	> 46 µM	inactive	inactive	inactive	inactive	inactive	inactive	inactive	inactive	inactive	inactive			
CC(C)[C@H]1C(=O)C(C(N)=O)=C(O)[C@]2(O)C(=O)C3=C(O)c4c(O)ccc(N(C)C)c4C[C@H]3C[C@@H]12	0.478% [at 38 µM]	inactive	8.64% [at 38 µM]	1.38% [at 38 µM]	> 46 µM	> 46 µM	inactive	inactive			inactive	inactive	inactive	inactive	inactive	inactive			
CSc1nc(N)c2ncn([C@@H]3O[C@@H](COP(=O)(O)OP(=O)(O)O)[C@@H](O)[C@H]3O)c2n1	22.9% [at 38 µM]	inactive	6.32% [at 38 µM]	5.34% [at 38 µM]	> 46 µM	> 46 µM	inactive	inactive				inactive	inactive	inactive	inactive	inactive	inactive		
CC[C@@H]1CN2CCc3cc(OC)c(OC)cc3[C@H]2C[C@@H]1C[C@H]1NCCc2cc(OC)c(OC)cc21	-115% [at 17.2 µM] (active)	inactive	-120% [at 17.2 µM] (active)	-94.8% [at 17.2 µM] (active)	> 20.6 µM and > 46 µM	> 20.6 µM and > 46 µM												inactive	inactive
COc1cc([C@H](O)C(=O)O)ccc1O	5.25% [at 38 µM]	inactive	-1.26% [at 38 µM]	4.86% [at 38 µM]	> 46 µM	> 46 µM	inactive	inactive			inactive	inactive	inactive	inactive	inactive	inactive	inactive		
CC1(C)CCC(NC(=O)[C@H](N)CCC(=O)O)CC1	5.34% [at 38 µM]	inactive	2.47% [at 38 µM]	-7.41% [at 38 µM]	> 46 µM	> 46 µM	inactive	inactive			inactive	inactive	inactive	inactive	inactive	inactive	inactive		

— PubChem BioAssay (NCATS)
